# ± gives the standard deviation.
# T1: HaloTag-ATRX ADD domain (163-292)
# T1 chain: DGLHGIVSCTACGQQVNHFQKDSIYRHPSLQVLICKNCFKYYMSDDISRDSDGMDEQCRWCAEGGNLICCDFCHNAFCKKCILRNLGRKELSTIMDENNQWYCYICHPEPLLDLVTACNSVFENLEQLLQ
# Columns and labels:
# Assay in all cases: peptide microarray binding signal (635 nm), min-max normalized on array (fraction of array maximum); higher = stronger binding
# [1] = target: T1, HaloTag-ATRX ADD domain (163-292)
# How it was run: (§1)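 For each library, binding signal was taken as the triplicate-spot mean intensity and then min-max scaled. Spots of histone 13-mer peptide–cellulose conjugates on nitrocellulose, printed in triplicate with a Cy3 tracer, were probed for 1 h at 4°C with either biotin-labelled HaloTag reader fusions (10 nM to 1 μM) and streptavidin-Alexa Fluor 647 or rabbit histone antibodies (1:10,000 to 1:2,000) and anti-rabbit Alexa 647. Readout at 635 nm came from an Axon GenePix 4000B.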
# [2] = target: HaloTag-ING2 PHD (mouse Ing2 200-280)
# How it was run: as §1
# [3] = target: anti-H3K4me3 antibody ab8580
# How it was run: as §1
# [4] = target: anti-H3K9me3 antibody ab8898
# How it was run: as §1
# [5] = peptide region: H3 11-23, peptide modifications: H3K14me1, binder concentration: 1:2,000 dilution
# [6] = peptide region: H3 11-23, peptide modifications: H3K14me1, binder concentration: 1:10,000 dilution
# [7] = peptide region: H3 11-23, binder concentration: 1:2,000 dilution
# [8] = peptide region: H3 11-23, binder concentration: 1:10,000 dilution
# [9] = peptide region: H3 5-17, peptide modifications: H3S10ph H3T11ph, binder concentration: 1:2,000 dilution
# [10] = peptide region: H3 5-17, peptide modifications: H3S10ph H3T11ph, binder concentration: 1:10,000 dilution
# [11] = peptide region: H3 11-23, peptide modifications: H3K14ac H3R17me2s, binder concentration: 1:2,000 dilution
# [12] = peptide region: H3 11-23, peptide modifications: H3K14ac H3R17me2s, binder concentration: 1:10,000 dilution
# [13] = peptide region: H3 11-23, peptide modifications: H3K14me1 H3K18ac, binder concentration: 1:2,000 dilution
# [14] = peptide region: H3 11-23, peptide modifications: H3K14me1 H3K18ac, binder concentration: 1:10,000 dilution
binder,measurement,setting,value
TGGKAPRKQLATK [H3 11-23 T G G Kme A P R K Q L A T K],peptide microarray binding signal,"[1]; peptide region: H3 11-23, peptide modifications: H3K14me1, binder concentration: 50 nM",0.00646 ± 0.00024
same,peptide microarray binding signal,"[1]; peptide region: H3 11-23, peptide modifications: H3K14me1, binder concentration: 500 nM",0.0181 ± 0.002
same,peptide microarray binding signal,"[2]; peptide region: H3 11-23, peptide modifications: H3K14me1, binder concentration: 10 nM",0.00567 ± 0.00017
same,peptide microarray binding signal,"[2]; peptide region: H3 11-23, peptide modifications: H3K14me1, binder concentration: 100 nM",0.0256 ± 0.0033
same,peptide microarray binding signal,[3]; [5],0.0023 ± 0.00025
same,peptide microarray binding signal,[3]; [6],0.00108
same,peptide microarray binding signal,[4]; [5],0.004 ± 0.00032
same,peptide microarray binding signal,[4]; [6],0.00346 ± 0.00012
TGGKAPRKQLATK [H3 11-23 T G G K A P R K Q L A T K],peptide microarray binding signal,"[1]; peptide region: H3 11-23, binder concentration: 50 nM",0.00481 ± 0.00041
same,peptide microarray binding signal,"[1]; peptide region: H3 11-23, binder concentration: 500 nM",0.0154 ± 0.0015
same,peptide microarray binding signal,"[2]; peptide region: H3 11-23, binder concentration: 10 nM",0.00615 ± 0.00031
same,peptide microarray binding signal,"[2]; peptide region: H3 11-23, binder concentration: 100 nM",0.0175 ± 0.0019
same,peptide microarray binding signal,[3]; [7],0.000849 ± 5.7e-05
same,peptide microarray binding signal,[3]; [8],0.00097 ± 0.00013
same,peptide microarray binding signal,[4]; [7],0.00172 ± 0.00025
same,peptide microarray binding signal,[4]; [8],0.00138 ± 0.00011
QTARKSTGGKAPR [H3 5-17 Q T A R K Sph Tph G G K A P R],peptide microarray binding signal,"[1]; peptide region: H3 5-17, peptide modifications: H3S10ph H3T11ph, binder concentration: 50 nM",0.00295 ± 9.8e-05
same,peptide microarray binding signal,"[1]; peptide region: H3 5-17, peptide modifications: H3S10ph H3T11ph, binder concentration: 500 nM",0.00695 ± 0.00038
same,peptide microarray binding signal,"[2]; peptide region: H3 5-17, peptide modifications: H3S10ph H3T11ph, binder concentration: 10 nM",0.00346 ± 9.7e-05
same,peptide microarray binding signal,"[2]; peptide region: H3 5-17, peptide modifications: H3S10ph H3T11ph, binder concentration: 100 nM",0.016 ± 0.0014
same,peptide microarray binding signal,[3]; [9],0.000302 ± 3.1e-06
same,peptide microarray binding signal,[3]; [10],0.000285 ± 3.1e-06
same,peptide microarray binding signal,[4]; [9],0.00107 ± 0.00014
same,peptide microarray binding signal,[4]; [10],0.000461 ± 8.7e-06
TGGKAPRKQLATK [H3 11-23 T G G Kac A P Rme2s K Q L A T K],peptide microarray binding signal,"[1]; peptide region: H3 11-23, peptide modifications: H3K14ac H3R17me2s, binder concentration: 50 nM",0.00621 ± 0.00011
same,peptide microarray binding signal,"[1]; peptide region: H3 11-23, peptide modifications: H3K14ac H3R17me2s, binder concentration: 500 nM",0.0112 ± 0.00066
same,peptide microarray binding signal,"[2]; peptide region: H3 11-23, peptide modifications: H3K14ac H3R17me2s, binder concentration: 10 nM",0.0167 ± 0.00051
same,peptide microarray binding signal,"[2]; peptide region: H3 11-23, peptide modifications: H3K14ac H3R17me2s, binder concentration: 100 nM",0.02487 ± 0.00023
same,peptide microarray binding signal,[3]; [11],0.00702 ± 0.00068
same,peptide microarray binding signal,[3]; [12],0.00628 ± 0.00011
same,peptide microarray binding signal,[4]; [11],0.00362 ± 0.00034
same,peptide microarray binding signal,[4]; [12],0.00219 ± 3.5e-05
TGGKAPRKQLATK [H3 11-23 T G G Kme A P R Kac Q L A T K],peptide microarray binding signal,"[1]; peptide region: H3 11-23, peptide modifications: H3K14me1 H3K18ac, binder concentration: 50 nM",0.00715 ± 0.00026
same,peptide microarray binding signal,"[1]; peptide region: H3 11-23, peptide modifications: H3K14me1 H3K18ac, binder concentration: 500 nM",0.014 ± 0.00051
same,peptide microarray binding signal,"[2]; peptide region: H3 11-23, peptide modifications: H3K14me1 H3K18ac, binder concentration: 10 nM",0.014 ± 0.0016
same,peptide microarray binding signal,"[2]; peptide region: H3 11-23, peptide modifications: H3K14me1 H3K18ac, binder concentration: 100 nM",0.0363 ± 0.0088
same,peptide microarray binding signal,[3]; [13],0.007 ± 0.001
same,peptide microarray binding signal,[3]; [14],0.00331 ± 0.0003
same,peptide microarray binding signal,[4]; [13],0.00159 ± 1.9e-05
same,peptide microarray binding signal,[4]; [14],0.00127 ± 3.4e-05
